Compounds without any hit were thinned out: in the full panel of roughly 83,000, 20% have a hit.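 48-hour exposure, single concentration, 96-well plates; percent growth endpoint where 0 means no net growth. Active: below 10.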 A number with no mark means an inactive call. Active and inactive are the calls of the source.
Experiments:
Experiment in all cases: NCI-60 one-dose screen, 48 h (100 = growth as untreated, 0 = no growth, -100 = all killed)
Conditions in all cases: 10 µM unless noted
HCT-15 colon = tested on: HCT-15 colon
HT29 colon = tested on: HT29 colon
SNB-75 CNS = tested on: SNB-75 CNS
SNB-19 CNS = tested on: SNB-19 CNS
U251 CNS = tested on: U251 CNS
PC-3 prostate = tested on: PC-3 prostate
SK-MEL-5 melanoma = tested on: SK-MEL-5 melanoma
UACC-62 melanoma = tested on: UACC-62 melanoma
LOX IMVI melanoma = tested on: LOX IMVI melanoma
SK-MEL-28 melanoma = tested on: SK-MEL-28 melanoma
SK-MEL-2 melanoma = tested on: SK-MEL-2 melanoma
EKVX NSCLC = tested on: EKVX NSCLC
SN12C renal = tested on: SN12C renal
UO-31 renal = tested on: UO-31 renal
TK-10 renal = tested on: TK-10 renal
ACHN renal = tested on: ACHN renal
CAKI-1 renal = tested on: CAKI-1 renal
CCRF-CEM leukemia = tested on: CCRF-CEM leukemia
MOLT-4 leukemia = tested on: MOLT-4 leukemia

SMILES | growth (HCT-15 colon) | growth (HT29 colon) | growth (SNB-75 CNS) | growth (SNB-19 CNS) | growth (U251 CNS) | growth (PC-3 prostate) | growth (SK-MEL-5 melanoma) | growth (UACC-62 melanoma) | growth (LOX IMVI melanoma) | growth (SK-MEL-28 melanoma) | growth (SK-MEL-2 melanoma) [%] | growth (EKVX NSCLC) [%] | growth (SN12C renal) | growth (UO-31 renal) [%] | growth (TK-10 renal) | growth (ACHN renal) [%] | growth (CAKI-1 renal) [%] | growth (CCRF-CEM leukemia) | growth (MOLT-4 leukemia)
COc1ccc(C(=O)CSc2nc(-c3cc(OC)ccc3OC)cc(-c3ccc(Cl)cc3)c2C#N)cc1 | 62.7% | 48.3% | 30.9% | 40.3% | 35.7% | 56.8% | 36.6% | 16.8% | 68.5% | 32.1% | 70.8 | 79.7 | 42.6% | 45.9 | 61.9% | 31 | 64.9 | 98.2% | 94.3%
COc1ccccc1/C(C)=N/NC(=O)CSc1nc2ccccc2c(=O)n1Cc1ccc(S(N)(=O)=O)cc1 | 97.6% | 114% | 89.7% | 93.3% | 103% | 111% | 97.5% | 97.4% | 89.9% | 114% | 106 | 85.6 | 102% | 77.3 | 96.1% | 105 | 85.4 | 94.5% | 97%
CCN1C(=O)/C(=C/C(=O)OC)S/C1=N\NC(=O)c1cc2ccc1/C=C\c1ccc(cc1)/C=C\2 | 68.4% | 45.2% | 78.8% | 85.6% | 84.4% | 56.7% | 92.5% | 78.6% | 73.5% | 100% | 94.2 | 93.6 | 95% | 79 | 93.5% | 93.4 | 89.5 | 33.9% | 37.2%
COc1cc(CC(=O)c2ccc(O)c(OC)c2)ccc1O | 110% | 94.3% | 96.8% | 98.2% | 92.5% | 83.1% | 101% | 94.8% | 96.7% | 97.2% | 106 | 111 | 94.2% | 87.5 | 102% | 102 | 98.8 | 94.2% | 80%
CC(=O)O[C@H]1Cc2c([nH]c3ccccc23)[C@@H](c2ccc(Cl)cc2)N1C(=O)CCNC(C)(C)C | 69.9% | 29% | 42.6% | 69.3% | 50.6% | 36.3% | -79.5% (active) | 53.1% | 25.6% | 8.92% (active) | 79.4 | 67.2 | 58.4% | 23.7 | 94.5% | 64.5 | 63.6 | 41% | 28.6%
O=S(=O)(NCCCNc1nccc(-c2c(-c3cccc(O)c3)nc3occn23)n1)c1ccc(Cl)cc1 | 98.7% | 36.3% | 92% | 108% | 102% | 82.7% | 39.8% | 9.05% (active) | 44.4% | 30.3% | 52.5 | 99.6 | 71.5% | 89.8 | 143% | 81 | 75.9 | 73.2% | 71.3%
COc1ccc(C(=O)Nc2cccc(C3CCc4c(cc(OC)c(OC)c4OC)O3)c2)cc1 (centres undefined) | 30.2% | 17.6% | 26.3% | 53.3% | 36.4% | 49.3% | 60.2% | 38.7% | 50.3% | 61.4% | 37.9 | 54.7 | 69.6% | 53.9 | 80.8% | 68.9 | 54.3 | 36.5% | 22.5%
O=C(Nc1ccc(F)cc1)Nc1ccc(NC(=O)c2cc(Cl)nc3ccccc23)cc1 | 98.7% | 65.3% | 67.2% | 49.7% | 62.8% | 59.4% | 70.1% | 72% | 55% | 77.7% | 90.3 | 89.2 | 73.6% | 83.1 | 83.5% | 102 | 78.5 | 41.9% | 64.2%
O=C(/C=C/c1ccc(Cl)cc1)c1ccc(NC(=O)N2CCN(c3cc4c(cc3F)c(=O)c(C(=O)O)cn4C3CC3)CC2)cc1 | 96.4% | 89.3% | 92.1% | 87.6% | 92.4% | 97.7% | 93.6% | 76.1% | 6.5% (active) | 99.2% | 98.2 | 98.4 | 86.4% | 80.2 | 107% | 101 | 82.7 | 72.2% | 92.1%
O=C(c1nc2ccccc2[nH]1)C1C(c2ccc(Cl)cc2)C2CC3CCCC[C@H]3N2[C@@]12C(=O)Nc1cc(Cl)ccc12 (some centres undefined) | 30.2% | 26% | 34.4% | 59% | 49.3% | 31.9% | 50.1% | 59.3% | 35% | 72% | 66.7 | 34.5 | 48% | 20.1 | 46.4% | 40.5 | 20.6 | 30.2% | 7.41% (active)
N#Cc1cc(-c2nc3ccccc3s2)c(=O)n(NS(=O)(=O)c2ccccc2)c1N | 108% | 107% | 73.1% | 103% | 102% | 102% | 101% | 97.1% | 99.4% | 121% | 104 | 101 | 99.9% | 72.7 | 137% | 99.5 | 81.8 | 105% | 107%
CCNC(=O)Oc1ccc(/C(=C(\C)c2ccccc2)c2ccc(OCCCN(C)C)cc2)cc1 | 52.1% | 9.13% (active) | 90.9% | 88.3% | 66.3% | 73.3% | 80.9% | 76.1% | 67.1% | 58% | 97.2 | 84 | 81.1% | 55.4 | 84.5% | 98.1 | 84.3 | 82.7% | 65.8%
O=C(Cc1ccc(/C=C/C(=O)c2nccs2)cc1)Nc1ccccc1 | 78.4% | 72.7% | 108% | 84.8% | 47.7% | 91.7% | 88.8% | 83.9% | 72.4% | 105% | 105 | 103 | 91.9% | 89.1 | 98.8% | 96.5 | 99.9 | 14.4% | 6.27% (active)
Cc1cnc(C(=O)Nc2nc3ccc(S(=O)(=O)Nc4ccc(C5(C(F)(F)F)CC5)cc4)cc3[nH]2)cn1 | 20.6% | 9.04% (active) | -7.96% (active) | 30.1% | 21.8% | 18% | -3.91% (active) | 35.3% | 35.1% | 54.1% | 37.9 | 59.1 | 34.5% | 38.7 | 32.1% | 48.2 | 22.6 | 11.1% | 20%
COc1cccc(-c2cc(C(=O)Nc3ccc(/C=C/c4ccc(OC5CCN(C)CC5)cc4)cc3)ccc2OC)c1 | -61.8% (active) | -60.1% (active) | -50.3% (active) | -11.1% (active) | -92.6% (active) | 8.53% (active) | 96% | 69.6% | -86.9% (active) | 41.7% | 98.5 | 27.2 | -78.3% (active) | 37.7 | 1.81% (active) | 60.1 | 109 | -10.8% (active) | -36.4% (active)
COc1ccc(/C=N/NC(=O)c2cnn3c2NC(c2ccccc2)C3)cc1OC (centres undefined) | 41.8% | 14% | 51.6% | 62.6% | 54.4% | 56.9% | 66.7% | 47.7% | 56.5% | 78% | 41.9 | 87.2 | 81.8% | 78.9 | 75.6% | 82.6 | 56.1 | 66.7% | 50.3%

Source: PubChem BioAssay (NCI)
